Assay outcomes deposited in PubChem by The Scripps Research Institute Molecular Screening Center.
TEAD-YAP inh: TEAD-YAP interaction inhibition. HEK-TIYL cells, TEAD-Gal4/YAP UAS-luciferase luminescence. inhibition, % at 9.12 µM. actives 1.4% (n = 640,000); in the data active = inhibition above about 32%;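 also: 0% = median of test compound wells and 100% = reference inhibitor wells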
FBW7 activator: human FBW7 E3 ligase activation, primary screen; AlphaScreen FBW7–phospho-cyclin E peptide binding, activator screen; normalized activity (activation), % at 26.1 µM; actives 0.13% (n = 650,000); AID 1259310; in the data active = normalized activity above about 1.9%;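 also: purified mutant Fbw7 with reduced substrate affinity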
GPR151 ag: human GPR151 activation. AID 1508602. PathHunter beta-arrestin GPR151 cells, luminescence. activation, % at 11.2 µM. actives 1% (n = 650,000). Q8TDV0; in the data active = activation above about 4.9%;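 also: 0% = median of compound wells and 100% = cells with positive control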
MITF primary: inhibitors of human MITF; AID 1259374; inhibition, % at 2.6 µM; O75030; actives 0.91% (n = 650,000); AlphaScreen MITF homodimerization, bead proximity signal; in the data active = inhibition above about 50%;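 also: 0% = vehicle wells with protein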
Target sequence (O75030 whole entry, looked up): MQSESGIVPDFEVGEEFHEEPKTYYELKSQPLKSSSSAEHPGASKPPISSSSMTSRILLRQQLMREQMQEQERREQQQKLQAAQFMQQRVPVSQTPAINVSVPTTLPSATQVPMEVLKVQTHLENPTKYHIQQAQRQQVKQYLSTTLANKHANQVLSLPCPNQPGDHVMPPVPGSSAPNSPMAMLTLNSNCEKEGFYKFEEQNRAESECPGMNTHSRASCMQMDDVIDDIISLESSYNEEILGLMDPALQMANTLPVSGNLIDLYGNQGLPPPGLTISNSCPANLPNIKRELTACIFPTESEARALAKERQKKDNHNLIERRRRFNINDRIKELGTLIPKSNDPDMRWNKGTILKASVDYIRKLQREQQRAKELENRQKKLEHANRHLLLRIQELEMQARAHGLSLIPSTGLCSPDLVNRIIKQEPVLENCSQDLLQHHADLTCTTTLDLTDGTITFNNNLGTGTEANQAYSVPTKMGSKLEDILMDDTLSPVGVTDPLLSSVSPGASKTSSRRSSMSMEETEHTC
Active calls of the source: *; . = no result given. Hits are enriched below; roughly 3.5% of the tested compounds scored in any of these assays.

SMILES	TEAD-YAP inh	FBW7 activator	GPR151 ag	MITF primary
Cc1ccc(N/C(N)=N/c2nc(CSc3nnc(C)s3)cc(=O)[nH]2)c(C)c1	44*	0	0	17
CCC(=O)Oc1ccc(-c2cnc3ccccc3n2)cc1	41*	0	-8	9
COc1ccccc1/C=C(/C#N)C(=O)Nc1ccc(O)cc1	10	0	1	-9
CC1CCC(=NNC(=O)c2ccc(Cl)cc2)CC1 (stereo not drawn)	-29	0	0	2
COc1cc(CN2CCN(c3ccccc3C)CC2)cc(OC)c1OC	-4	0	0	31
Cc1ccc2ccc(C(Nc3ccccn3)c3ccccn3)c(O)c2n1 (stereo not drawn)	39*	0	0	6
COc1ccc(CCNc2nc(Nc3ccc(N4CCOCC4)cc3)ncc2C)cc1	64*	0	3	20
O=C(N/N=C/c1cc(Cl)cc(Cl)c1O)c1ccncc1	32*	0	-1	96*
CCOC(=O)N1CCC(NC(=O)C2CC23CCN(C(=O)CC2=CCCCC2)CC3)CC1 (stereo not drawn)	-2	0	-1	-6
COc1cccc(C2CC(c3ccc(Cl)cc3)=NC(c3ccc(F)c(Br)c3)N2)c1O (stereo not drawn)	-33	0	-1	8
O=[N+]([O-])c1ccc(CN2CCC(N3CCCC3)CC2)cc1	0	0	-1	34
COc1ccc(C(NC(=O)c2ccccc2)c2ccc3cccnc3c2O)cc1 (stereo not drawn)	38*	-1	-1	46
CNC(=O)c1c(NC(=O)Cc2ccccc2)sc2c1CCCC2	7	0	1	-5
CC(C)C(=O)NC(c1ccccc1Cl)c1ccc2cccnc2c1O (stereo not drawn)	84*	-2	1	19
COCCNC(=O)c1cc(S(=O)(=O)N2CCOCC2)ccc1F	-1	0	1	5
O=C(N/N=C1\C[C@@H](O)[C@@H](O)[C@@H]2[C@@H]3C(=O)N(C[C@@H]4CCCO4)C(=O)[C@@H]3CC[C@H]12)OCc1ccccc1	.	0	4	-3
O=C(Cn1ccc(=NCc2ccccc2)cc1)c1cccc([N+](=O)[O-])c1	33*	0	0	-32
COc1ccc(CNc2nccn3c(-c4cccc5ccccc45)cnc23)cc1	-8	2.2*	1	4
O=C(O)Cc1ccc(N2C(=O)/C(=C\c3ccco3)SC2=S)cc1	6	-1	-2	76*
Nc1ccc(-c2nc3ccc(C(=O)O)cc3[nH]2)cc1	36*	0	-8	-6
CCOc1ccc(Nc2nc(Nc3ccc(NC(C)=O)cc3)nc(C)c2[N+](=O)[O-])cc1	44*	0	-1	-3
O=C(N/N=C\c1ccccc1[N+](=O)[O-])c1n[nH]c2c1CCCC2	54*	0	-8	23
c1ccc(-c2cnn3c(NCCc4cccnc4)ccnc23)cc1	80*	0	-1	-6
COc1ccc(CCNc2nc(Nc3cnccn3)nc3c2ncn3C2CCCCC2)cc1	14	0	-1	-8
Cc1ccc(S(=O)(=O)NC(=O)Nc2ccc(-c3nc4ccc(C)cc4s3)cc2)cc1	91*	0	-9	16
SMILES	TEAD-YAP inh	FBW7 activator	GPR151 ag	MITF primary
O=C(Cc1ccccc1Cl)Nc1nc2c(s1)CCCC2	17	0	2	2
O=C(Nc1noc2ccccc12)c1ccco1	-21	0	-5	17
CS(=O)(=O)N(CC(=O)NC1CC2CCC1C2)c1cc(Cl)c(Cl)cc1Cl (stereo not drawn)	5	0	1	4
CCCCC(=O)Nc1ccccc1-c1nnn(CC(=O)Nc2ccc3c(c2)OCCO3)n1	12	2.3*	-1	13
NS(=O)(=O)c1ccc(NC(=S)N2CCN(c3ncccn3)CC2)cc1	20	0	1	4
Cn1nc(-c2cccnc2)nc2c(=O)n(C)c(=O)nc1-2	97*	0	-6	9
COc1cc2ccccc2cc1C(=O)Nc1c2c(nn1-c1ccc(Cl)cc1)CSC2	6	0	0	3
CC(=O)c1ccc(C(=O)Nc2ccccc2-c2nc3ccccc3[nH]2)cc1	-1	0	1	-12
Cc1cccc(NC(=O)/C(C#N)=C\c2ccccc2O)c1	-51	0	0	11
Cc1ccc2c(c1C)N[C@@H](c1ccc(C(=O)O)cc1)[C@H]1CC=C[C@@H]21	12	-1	-1	71*
CCN(CC)C(=O)C1CCCN(c2nc(Nc3ccc(NC(C)=O)cc3)c3ncn(C(C)C)c3n2)C1 (stereo not drawn)	46*	0	-1	7
Cc1cnc(Nc2nc3ccccc3n2C)nc1Nc1ccc(N2CCOCC2)cc1	-28	0	-1	18
CC(C)(C)c1csc(CN2CCN(CC(=O)NC3CCCCC3)CC2)n1	1	0	1	26
CCOC(=O)C(C)Oc1ccc2cc(-c3ccccc3)c(=O)oc2c1 (stereo not drawn)	18	2.3*	-4	-4
COc1ccc(S(=O)(=O)NCC2CCCN(Cc3ccncc3)C2)cc1 (stereo not drawn)	6	0	1	-4
COc1ccc(COC(=O)C2=C(C)NC3=C(C(=O)CC(C)(C)C3)C2c2ccccc2)cc1 (stereo not drawn)	7	2.6*	0	14
C/C(=N\Nc1ncc(Cl)cc1Cl)c1ccccn1	82*	0	-1	19
COc1ccc(C2CC(=O)C3=C(C2)NC(C)=C(C(=O)OCc2ccccc2)C3c2ccc(OC)c(Br)c2)cc1 (stereo not drawn)	48*	1	-1	-12
CC(C)[C@H]1NC(=O)[C@H]2CN(C(=O)c3ccc(OC(F)(F)F)cc3)CCN2C1=O	3	0	0	-11
O=C(CSc1nnc2sc3ccccc3n12)c1ccc(F)cc1	-38	2.1*	-1	-4
Cc1ccc(-c2nc(-c3ccccn3)no2)cc1	95*	0	-11	4
CCCCC1(CC(=O)Nc2ccc(F)cc2)C(=O)N(c2ccccc2)N(c2ccccc2)C1=O	3	1.9*	-1	-10
O=C(c1ccccc1S(=O)(=O)NCC(O)COc1ccc(N2C(=O)C3CC=CCC3C2=O)cc1)N1CCOCC1 (stereo not drawn)	-4	1	0	-23
COc1cc(OC)cc(C(=O)N2CCN(Cc3ccc(OC)c(OC)c3)CC2)c1	3	0	1	35
CCCN(C(=O)c1coc(=O)c2ccccc12)c1ccccc1C	38*	0	-1	1
SMILES	TEAD-YAP inh	FBW7 activator	GPR151 ag	MITF primary
O=c1[nH]c(/C=C/c2ccc3c(c2)OCO3)nc2ccccc12	56*	0	-8	10
CCN(CC)C(=O)CSc1nnc2scc(-c3cc(OC)ccc3OC)n12	-11	0	0	-2
COc1ccc(CNc2ccnc3c(-c4ccc(OC)cc4)cnn23)cc1	12	0	2	-1
COc1cc(C=O)ccc1OCCCOc1ccccc1Br	-30	0	0	12
CCS(=O)(=O)C1=NN2C(=N)/C(=C\c3ccc([N+](=O)[O-])o3)C(=O)N=C2S1	3	-1	0	93*
CCc1c(C)sc2nc(C(C)C)n3c(=O)[nH]nc3c12	4	0	0	5
COc1ccc(N=C(C)C2=C(O)c3ccccc3C2=O)c(OC)c1	-17	0	2	-6
CCOC(=O)c1c(C)[nH]c(C)c1C(=O)COC(=O)CCCc1c[nH]c2ccccc12	-2	0	2	-7
